Assay results: PubChem BioAssay (Tox21)
Inconclusive results are not listed. Values without a mark were called inactive. Calls follow the shape of the dose curve; as a rule, active = well fitted cell-killing curve with a large enough effect in the repeat runs; inconclusive = weak or mixed curves, or effect the other way; inactive = flat fitted curve, though single readings scatter. Positions of bridges follow the written chain, without caps; N, C: chain ends. Non-standard residues stand in square brackets, D forms with d. Residues, ends and D or L forms follow the SMILES beside them. hArg = N=C(N)NCCCC[C@H](N)C(=O)O; Mpa = O=C(O)CCS

Test: qHTS assay to identify small molecule agonists of the sonic hedgehog signaling (Shh) pathway - cell viability counter screen (AID 1259366); also: nearly all actives have a fitted effect of over 50% in size
Settings: NIH/3T3 Gli1-Luc viability, CellTiter-Fluor, 24 h; series mostly up to 92.4 µM; viability change, negative = cytotoxic: at the top concentration
From the text: National Center for Advancing Translational Sciences [NCATS]
NIH Chemical Genomics Center [NCGC]
U.S. Environmental Protection Agency [EPA]
National Institutes of Environmental Health Sciences [NIEHS]
National Toxicology Program [NTP]
U.S. Food and Drug Administration [FDA]
The sonic hedgehog (Shh) pathway is essential for normal embryonic development. Dysregulation of the Shh pathway can cause severe developmental defects in organs. Therefore chemicals that interfere with the pathway are potential developmental toxicants. A cell line designated 3T3Gli1-Luc (DMB/OARSA/CFSAN/FDA, Laurel, MD), a NIH/3T3 derived clone containing stably integrated Gli1-Luc reporter is used to detect chemical interference of the Shh pathway, by changes in the expression of the firefly Luc gene under the control of the Gli1 transcriptional response element. This cell line was used to screen Tox21 libraries for identifying and prioritizing the potential developmental toxicants that interfere Shh pathway. The cytotoxicity of the compounds was tested in parallel by measuring the cell viability using CellTiter-Fluor assay system (Promega, Madison, WI) in the same wells.
Tox21 Assay Protocol Summary:
3T3 Gli1-Luc cells were dispensed at 2,000 per well in 5uL of culture medium into white solid bottom 1536-well plates (Greiner Bio-One, Monroe, NC) using a Multidrop Combi (Thermo Scientific, Waltham, MA) dispenser. The assay plates were incubated at 37 C and 5% CO2 for 4hr, and then 23nL of compounds dissolved in DMSO and positive control were transferred using a Pintool station (Wako, San Diego, CA). The assay plates were incubated at 37C and 5% CO2 for 24hr. For viability read, after 23hr of compound treatment, 1uL of CellTiter-Fluor reagent (Promega Corporation, Madison, WI) was added to each well of the assay plates using Flying Reagent Dispenser (FRD, Aurora Discovery, San Diego, CA) and incubated the assay plates at 37C for 1hr. The fluorescence signal was quantified using a ViewLux plate reader (Perkin Elmer, Shelton, CT).
% is scaled to controls: 0 for no effect and ±100 for the full control effect.

Question: Which “viability change, negative = cytotoxic” value does the source give for `CN(C)CCCO[C@@H]1[C@H]2OC(C)(C)O[C@H]2O[C@@H]1C(O)CO` (stereo not given in full) here?
Answer: 0.738% [at 42.5 µM]

Question: With `NCCOCCN` as the compound, how does the “viability change, negative = cytotoxic” value read?
Answer: 2.71%

Question: With `CN1CCOC(c2ccccc2)c2ccccc2C1` (stereo not given) as the compound, how does the “viability change, negative = cytotoxic” value read?
Answer: -9.21% [at 42.5 µM]

Question: For `C=C(C)[C@@H]1CC=C(C)CC1`, which “viability change, negative = cytotoxic” value is on record?
Answer: -5.34%

Question: Which viability change, negative = cytotoxic does the source give for `N[C@@H](Cc1ccc(O)cc1)C(=O)O` here?
Answer: -1.95% [at 8.39 µM]

Question: For `CC(=O)C(C)O` (stereo not given), which “viability change, negative = cytotoxic” value is on record?
Answer: 5.09%

Question: For `Cc1ncc([N+](=O)[O-])n1CC(C)O` (stereo not given), which “viability change, negative = cytotoxic” value is on record?
Answer: 3.14% [at 42.5 µM]

Question: Which “viability change, negative = cytotoxic” value does the source give for `CCC(C(=O)OCCN1CCOC(c2ccccc2)C1C)c1ccccc1` (stereo not given) here?
Answer: 5.2% [at 42.5 µM]

Question: Which “viability change, negative = cytotoxic” value does the source give for `Cc1cc(-c2ccccc2)nnc1NCCN1CCOCC1` here?
Answer: -5.72% [at 42.5 µM]

Question: For `N#Cc1ccccc1O`, which “viability change, negative = cytotoxic” value is on record?
Answer: -0.285%

Question: Which “viability change, negative = cytotoxic” value does the source give for `NC(=O)[C@@H]1CSSCCC(=O)N[C@@H](CCCCN=C(N)N)C(=O)NCC(=O)N[C@@H](CC(=O)O)C(=O)N[C@@H](Cc2c[nH]c3ccccc23)C(=O)N2CCC[C@H]2C(=O)N1` ([Mpa][hArg]GDWPC-NH2; disulfide 1-7) here?
Answer: -3.67% [at 42.5 µM]

Question: Which “viability change, negative = cytotoxic” value does the source give for `COc1cc2c(cc1OC)C(=O)C(CC1CCN(Cc3ccccc3)CC1)C2` (stereo not given) here?
Answer: 17.6% [at 42.5 µM]

Question: With `O=C1c2ccccc2C(=O)c2cc(Cl)ccc21` as the compound, how does the viability change, negative = cytotoxic read?
Answer: 3.28% [at 8.39 µM]

Question: Which “viability change, negative = cytotoxic” value does the source give for `CCC(C)OC(C)CC` (stereo not given) here?
Answer: 16.9%

Question: For `O=C(Cl)c1ccccc1[N+](=O)[O-]`, which “viability change, negative = cytotoxic” value is on record?
Answer: -3.08%

Question: With `Cc1c(N)cccc1Cl` as the compound, how does the “viability change, negative = cytotoxic” value read?
Answer: 1.43%

Question: Which “viability change, negative = cytotoxic” value does the source give for `CC(C)=CCC[C@@](C)(O)[C@H]1CC=C(C)CC1` here?
Answer: 4.47% [at 42.5 µM]

Question: Which “viability change, negative = cytotoxic” value does the source give for `CCCCCCCCCOC(=O)CCCCC(=O)OCCCCCCC` here?
Answer: 3.5%

Question: For `Cc1c(C(=O)c2c[nH]n(C)c2=O)ccc(S(C)(=O)=O)c1C1=NOCC1`, which “viability change, negative = cytotoxic” value is on record?
Answer: 7.4% [at 42.5 µM]

Question: For `c1ccc2cnccc2c1`, which “viability change, negative = cytotoxic” value is on record?
Answer: 1.15%

Question: For `Fc1ccccc1`, which “viability change, negative = cytotoxic” value is on record?
Answer: 1.5%

Question: With `O=C(CN1CCNCC1)NC1CCCCC1` as the compound, how does the “viability change, negative = cytotoxic” value read?
Answer: -1.03% [at 42.5 µM]

Question: Which “viability change, negative = cytotoxic” value does the source give for `CO/N=C(/C(=O)N[C@@H]1C(=O)N2C(C(=O)[O-])=C(C[n+]3ccn4ncccc43)CS[C@H]12)c1nsc(N)n1` here?
Answer: -1.15% [at 42.5 µM]

Question: Which “viability change, negative = cytotoxic” value does the source give for `O=C(NCN1CCOCC1)c1cnccn1` here?
Answer: 4.13% [at 42.5 µM]

Question: With `OCC1(CO)COCOC1` as the compound, how does the “viability change, negative = cytotoxic” value read?
Answer: 0.247%

Question: Which “viability change, negative = cytotoxic” value does the source give for `O=C(Cn1ccnc1[N+](=O)[O-])NCc1ccccc1` here?
Answer: 1.08% [at 42.5 µM]

Question: Which “viability change, negative = cytotoxic” value does the source give for `CO[Si](CCCn1c(=O)n(CCC[Si](OC)(OC)OC)c(=O)n(CCC[Si](OC)(OC)OC)c1=O)(OC)OC` here?
Answer: 2.04% [at 42.5 µM]

Question: Which “viability change, negative = cytotoxic” value does the source give for `CC(C)OC(=O)CCC(=O)OC(C)C` here?
Answer: -1.77%

Question: With `CSc1cnccn1` as the compound, how does the “viability change, negative = cytotoxic” value read?
Answer: 8.47%

Question: For `CCCC(=O)OC/C=C(\C)CCC=C(C)C`, which “viability change, negative = cytotoxic” value is on record?
Answer: -3.54%

Question: With `C/C(CC(C)C)=N\O` as the compound, how does the “viability change, negative = cytotoxic” value read?
Answer: 6.05%

Question: For `C=C(C)C1CC=C(C)C(=O)C1` (stereo not given), which “viability change, negative = cytotoxic” value is on record?
Answer: -0.51%

Question: Which “viability change, negative = cytotoxic” value does the source give for `CCCCOCCOC(=O)COc1ccc(Cl)cc1Cl` here?
Answer: 3.25%

Question: Which “viability change, negative = cytotoxic” value does the source give for `NCC1(Cc2noc(=O)[nH]2)CCCCC1` here?
Answer: 6.52%

Question: With `CCCc1ccc(O)cc1` as the compound, how does the “viability change, negative = cytotoxic” value read?
Answer: 3.01%

Question: Which “viability change, negative = cytotoxic” value does the source give for `CC1=C(C(=O)O)N2C(=O)[C@@H](NC(=O)[C@H](N)C3=CCC=CC3)[C@H]2SC1` here?
Answer: 0.737% [at 42.5 µM]

Question: For `CCOC(CN1CCN(CC(C)C(=O)c2ccccc2)CC1)c1ccccc1` (stereo not given), which viability change, negative = cytotoxic is on record?
Answer: -6.98% [at 19 µM]

Question: Which “viability change, negative = cytotoxic” value does the source give for `CC(C)Nc1ccccc1` here?
Answer: 1.95%

Question: With `CCO[Si](CC)(OCC)OCC` as the compound, how does the “viability change, negative = cytotoxic” value read?
Answer: 2.72%

Question: With `COc1cc2c(cc1OC)CN(C(=O)[C@H](C)N[C@@H](CCc1ccccc1)C(=O)O)[C@H](C(=O)O)C2` as the compound, how does the “viability change, negative = cytotoxic” value read?
Answer: 9.47% [at 42.5 µM]
